We go through 13 compounds from PubChem BioAssay (NCATS).

Inconclusive results are not listed. Calls of active or inactive are those of the source. Calls come from the whole dose curve; as a rule, active = well fitted curve in the direction sought with a large enough effect; inconclusive = small, poorly fitted or top-dose-only effect, or another doubt; inactive = no such curve, though single readings can be large; an effect the other way counts as inactive or inconclusive.

The nature of experiment [1]: S16 Schwann cell viability assay (CellTiter-Glo assay) (AID 624031).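 Note: native untransfected S16 rat Schwann cells; nearly all actives have a fitted effect of over 70% in size.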 Summed up: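 Cells were seeded at 500-750 per well in phenol red-free DMEM with 10% FBS and left overnight. Compounds or DMSO were pinned in, incubation ran 24 h at 37 °C/5% CO2, then CellTiter-Glo reagent was added and luminescence measured.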
On the technique in general: ATP-based viability assays read luminescence as a measure of living cells.

The subject of a further experiment is AA1029. Put plainly: qHTS profiling for inhibitors of Plasmodium falciparum proliferation (AID 504749). Note: nearly all actives have a fitted effect of over 60% in size. Note: potency is the fitted concentration of half-maximal effect. The conditions noted are these: P. falciparum in erythrocytes, SYBR Green DNA, 72 h; series mostly up to 12.8 µM. An outline of the steps: (§1)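 SYBR Green fluorescence of parasite DNA, read after lysis and overnight dark incubation, measured growth over 72 h in erythrocyte culture at 0.3% parasitemia and 2.5% hematocrit. Data normalised to DMSO and 0.29 uM artemisinin, with plate-drift correction.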

The next experiment deals with AS120. The description is as above. To be noted: P. falciparum in erythrocytes, SYBR Green DNA, 72 h; series mostly up to 12.8 µM. Summed up:
as §1

A further experiment deals with ATS189. The description is as above. To be noted: P. falciparum in erythrocytes, SYBR Green DNA, 72 h; series mostly up to 12.8 µM. Summed up:
as §1

The subject of the next experiment is ATS95. The description is as above. To be noted: P. falciparum in erythrocytes, SYBR Green DNA, 72 h; series mostly up to 12.8 µM. An outline of the steps: as §1
The test system of another experiment is CP191. The experiment is described as above. The conditions noted are these: P. falciparum in erythrocytes, SYBR Green DNA, 72 h; series mostly up to 12.8 µM. Summed up: as §1
The test system of another experiment is CP192. The description is as above. To be noted: P. falciparum in erythrocytes, SYBR Green DNA, 72 h; series mostly up to 12.8 µM. Summed up:
as §1

In the next experiment the test system is CP238. The experiment is described as above. To be noted: P. falciparum in erythrocytes, SYBR Green DNA, 72 h; series mostly up to 12.8 µM. Summed up: as §1
The next experiment concerns CP247. The description is as above. To be noted: P. falciparum in erythrocytes, SYBR Green DNA, 72 h; series mostly up to 12.8 µM. An outline of the steps: as §1
The next experiment relates to CP256. Described as above. To be noted: P. falciparum in erythrocytes, SYBR Green DNA, 72 h; series mostly up to 12.8 µM. An outline of the steps:
as §1

The next experiment concerns CP262. The description is as above. The conditions noted are these: P. falciparum in erythrocytes, SYBR Green DNA, 72 h; series mostly up to 12.8 µM. An outline of the steps:
as §1

In the next experiment the test system is CP265. Described as above. To be noted: P. falciparum in erythrocytes, SYBR Green DNA, 72 h; series mostly up to 12.8 µM. Summed up: as §1
For the next experiment, the system named is Dd2. Described as above. The conditions noted are these: P. falciparum in erythrocytes, SYBR Green DNA, 72 h; series mostly up to 12.8 µM. An outline of the steps: as §1
The subject of another experiment is N140. The experiment is described as above. To be noted: P. falciparum in erythrocytes, SYBR Green DNA, 72 h; series mostly up to 12.8 µM. An outline of the steps:
as §1

The subject of the next experiment is P93_24. The experiment is described as above. The conditions noted are these: P. falciparum in erythrocytes, SYBR Green DNA, 72 h; series mostly up to 12.8 µM. Summed up:
as §1

A further experiment relates to PAD. The description is as above. To be noted: P. falciparum in erythrocytes, SYBR Green DNA, 72 h; series mostly up to 12.8 µM. An outline of the steps:
as §1

Another experiment has as its system PC15. Described as above. The conditions noted are these: P. falciparum in erythrocytes, SYBR Green DNA, 72 h; series mostly up to 12.8 µM. An outline of the steps: as §1
Another experiment deals with SC27B. The description is as above. The conditions noted are these: P. falciparum in erythrocytes, SYBR Green DNA, 72 h; series mostly up to 12.8 µM. Summed up:
as §1

A further experiment deals with TAB109. The description is as above. To be noted: P. falciparum in erythrocytes, SYBR Green DNA, 72 h; series mostly up to 12.8 µM. An outline of the steps:
as §1

Another experiment deals with TAB165. The experiment is described as above. To be noted: P. falciparum in erythrocytes, SYBR Green DNA, 72 h; series mostly up to 12.8 µM. An outline of the steps: as §1

Regarding `O=C(Nc1ccccc1)OC[C@H](CN1CCCCC1)OC(=O)Nc1ccccc1`, the compound was called inactive in [1]. In addition, the Potency entry with AA1029, with AS120, with ATS189, in the experiment on ATS95, in the experiment on CP191 and in the experiment on CP192 was “inactive” each time. For the same compound, the Potency result in the experiment on CP238, with CP247, in the experiment on CP256, in the experiment with CP262, in the experiment with CP265 and in the experiment on Dd2 was “inactive” throughout. Also, the Potency entry with N140, in the experiment with P93_24, in the experiment on PAD, in the experiment with PC15, in the experiment on SC27B and in the experiment on TAB109 was “inactive” in each case. In the experiment with TAB165, the Potency entry is “inactive”.
In the case of `Cc1cccc(C)c1NC(=O)[C@H](C)N`, the compound was classed as inactive in experiment [1]. In addition, the Potency result in the experiment with AA1029, in the experiment with AS120, with ATS189, in the experiment with ATS95, in the experiment on CP191 and in the experiment on CP238 was “inactive” each time. For the same compound, the Potency entry in the experiment on CP247, with CP256, with CP265, in the experiment with Dd2, with N140 and with P93_24 was “inactive” each time. For the same compound, the Potency result in the experiment with PAD, with PC15, with SC27B, with TAB109 and with TAB165 was “inactive” in each case.
For `CC(=O)O[C@]1(C(C)=O)CC[C@@H]2[C@@H]3C=C(C)C4=CC(=O)CC[C@@]4(C)[C@H]3CC[C@]21C`, the result in [1] was inactive. Also, the Potency entry in the experiment on AA1029, in the experiment with AS120, in the experiment with ATS189, in the experiment with ATS95, with CP191 and with CP192 was “inactive” in each case. Also, the Potency entry with CP238, with CP247, with CP256, with CP262, in the experiment on CP265 and in the experiment on Dd2 was “inactive” each time. Also, the Potency result in the experiment with N140, in the experiment on P93_24, with PAD, in the experiment on PC15, with SC27B and in the experiment on TAB109 was “inactive” in each case. Moreover, the Potency entry in the experiment on TAB165 is “inactive”.
As for `CN1C(=O)C[C@H](c2ccccc2)C1=O`, the Potency entry with AA1029, in the experiment with ATS189, in the experiment with CP191, with CP192, in the experiment on CP238 and in the experiment with CP247 was “inactive” throughout. Further, the Potency result with CP256, in the experiment on CP262, with Dd2, in the experiment on N140, in the experiment on P93_24 and in the experiment with PAD was “inactive” throughout. Also, the Potency entry with PC15, with SC27B and with TAB165 was “inactive” in each case. Moreover, the Potency in the experiment on ATS95 was 7.1 nM (active); in the experiment with TAB109, 5 nM (active).
As to `O=C(NC[C@@H](O)CO)c1c(I)c(C(=O)NC[C@@H](O)CO)c(I)c(N(CCO)C(=O)CO)c1I`, the outcome in experiment [1] was inactive. Besides, the Potency result in the experiment on AA1029, in the experiment with AS120, in the experiment on ATS189, with ATS95, in the experiment with CP191 and in the experiment with CP192 was “inactive” throughout. Moreover, the Potency result in the experiment on CP238, in the experiment with CP247, in the experiment on CP256, in the experiment with CP262, in the experiment with CP265 and with Dd2 was “inactive” in each case. In addition, the Potency entry in the experiment on N140, in the experiment with P93_24, with PAD, in the experiment on PC15, with SC27B and in the experiment with TAB109 was “inactive” throughout. Moreover, in the experiment on TAB165, the Potency entry was “inactive”.
As to `COc1ccc([C@@H]2CC(=O)c3c(O)cc(O[C@H]4O[C@@H](CO[C@H]5O[C@@H](C)[C@@H](O)[C@@H](O)[C@@H]5O)[C@@H](O)[C@@H](O)[C@@H]4O)cc3O2)cc1O`, in experiment [1], the result was inactive. Moreover, the Potency result with AA1029, in the experiment with AS120, in the experiment with ATS189, in the experiment on ATS95, in the experiment on CP191 and with CP238 was “inactive” in each case. The Potency entry in the experiment with CP247, with CP256, in the experiment on CP262, in the experiment on CP265, in the experiment with Dd2 and with N140 was “inactive” each time. Also, the Potency entry in the experiment with P93_24, with PAD, in the experiment with PC15, in the experiment with SC27B, in the experiment with TAB109 and with TAB165 was “inactive” each time.
In the case of `C[C@H](N[C@@H](C)COc1ccccc1)[C@H](O)c1ccc(O)cc1`, the result in experiment [1] was inactive. In addition, the Potency entry in the experiment with AA1029, in the experiment with AS120, in the experiment with ATS189, in the experiment with ATS95, in the experiment on CP191 and with CP192 was “inactive” each time. For the same compound, the Potency entry with CP238, in the experiment on CP247, in the experiment on CP256, in the experiment on CP262, in the experiment with CP265 and with N140 was “inactive” throughout. The Potency result in the experiment with P93_24, in the experiment on PAD, in the experiment with PC15, in the experiment with SC27B, in the experiment with TAB109 and in the experiment with TAB165 was “inactive” throughout.
On to `CC[C@@H]1OC(=O)[C@H](C)[C@H](O[C@@H]2C[C@](C)(OC)[C@H](O)[C@H](C)O2)[C@H](C)[C@H](O[C@@H]2O[C@@H](C)C[C@@H](N(C)C)[C@@H]2O)[C@](C)(O)C[C@H](C)C(=NOCOCCOC)[C@H](C)[C@H](O)[C@]1(C)O`, for which the compound was classed as inactive in experiment [1]. Besides, the Potency entry in the experiment on AA1029, in the experiment with AS120, in the experiment on ATS189, in the experiment with ATS95, in the experiment with CP192 and with CP238 was “inactive” each time. Also, the Potency result in the experiment with CP247, with CP262, in the experiment with CP265, with N140, in the experiment on P93_24 and with PAD was “inactive” throughout. The Potency entry with PC15, in the experiment on SC27B, with TAB109 and with TAB165 was “inactive” each time.
As to `CC[N+](CC)(CC)CC[C@](O)(c1ccccc1)C1CCCCC1`, the result in experiment [1] was inactive. The Potency entry in the experiment with AA1029, with AS120, in the experiment on ATS189, in the experiment on ATS95, in the experiment on CP191 and in the experiment on CP192 was “inactive” in each case. Also, the Potency result with CP238, in the experiment with CP247, in the experiment with CP256, in the experiment with CP262, in the experiment with CP265 and in the experiment on Dd2 was “inactive” throughout. The Potency result with N140, with P93_24, with PAD, in the experiment with PC15, in the experiment on SC27B and in the experiment with TAB109 was “inactive” in each case. Besides, the Potency entry with TAB165 is “inactive”.
For the compound `CC(=O)[C@@]1(O)CC[C@H]2[C@H]3C[C@@H](C)C4=CC(=O)C=C[C@]4(C)[C@@]3(F)[C@@H](O)C[C@]21C`, in [1], the compound was called inactive. Besides, the Potency entry with AA1029, in the experiment with AS120, in the experiment with ATS189, in the experiment with ATS95, in the experiment on CP191 and in the experiment with CP192 was “inactive” each time. Moreover, the Potency entry in the experiment with CP238, with CP256, with CP262, in the experiment on CP265, with Dd2 and with N140 was “inactive” throughout. Also, the Potency entry in the experiment with P93_24, in the experiment on PAD, in the experiment on PC15, in the experiment with SC27B, with TAB109 and in the experiment with TAB165 was “inactive” in each case.
With `CC(=O)N(C[C@@H](C)C(=O)O)c1c(I)cc(I)c(N)c1I`, the result in experiment [1] was inactive. In addition, the Potency entry with AA1029, with AS120, in the experiment on ATS189, in the experiment on ATS95, with CP191 and with CP238 was “inactive” throughout. In addition, the Potency entry in the experiment on CP247, with CP256, with CP265, in the experiment on Dd2, in the experiment with N140 and in the experiment with P93_24 was “inactive” in each case. Further, the Potency result in the experiment with PAD, in the experiment with PC15, with SC27B, with TAB109 and in the experiment with TAB165 was “inactive” each time.
Turning to `COC(=O)C1=C(C)NC(C)=C(C(=O)OC(C)C)[C@H]1c1cccc2nonc12`, the call in [1] was inactive. Moreover, the Potency result with CP192, with CP238, in the experiment on CP256, with CP265, in the experiment on Dd2 and in the experiment on P93_24 was “inactive” each time. Moreover, the Potency result with PAD and in the experiment on PC15 was “inactive” each time. Further, in the experiment with N140, the Potency is 3160 nM (active).
Regarding `C#C[C@@]1(O)CC[C@@H]2[C@@H]3CCC4=C(CCC(=O)C4)[C@H]3CC[C@]21C`, the compound was classed as inactive in experiment [1].
